Reference: the supplement of paper PMC12645437, “Orthogonal IMiD-Degron Pairs Induce Selective Protein Degradation in Cells” (ACS Chemical Biology, 2025)
In all, about 8,300 sequences were measured (“log2 fold change of degron read counts, EGFP-low vs EGFP+ sorted cells (limma voom), compound-induced degradation”: median about -1.1, highest 2% from about 3.2 on). What follows is part of a selection rich in the highest values, with near analogues and random picks from the rest.

T1: CRBN, Q96SW2
T1 chain: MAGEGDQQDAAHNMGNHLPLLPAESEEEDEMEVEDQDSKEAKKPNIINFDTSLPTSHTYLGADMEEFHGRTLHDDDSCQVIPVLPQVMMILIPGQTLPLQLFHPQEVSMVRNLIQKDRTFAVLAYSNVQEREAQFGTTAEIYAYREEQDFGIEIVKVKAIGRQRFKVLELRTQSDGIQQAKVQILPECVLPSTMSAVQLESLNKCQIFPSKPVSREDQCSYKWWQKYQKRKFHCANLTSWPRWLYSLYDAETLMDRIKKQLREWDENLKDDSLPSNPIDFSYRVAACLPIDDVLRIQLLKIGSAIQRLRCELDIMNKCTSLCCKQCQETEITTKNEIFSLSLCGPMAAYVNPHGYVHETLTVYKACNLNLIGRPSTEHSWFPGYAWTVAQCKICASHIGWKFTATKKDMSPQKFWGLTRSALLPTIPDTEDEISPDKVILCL

B1: 46F_47Y_49D_50Q_52G_53A_54I_55F_67L_, Q9UKT9 (peptide)
chain: FYCDQCGAIFTQKGNLLRHIKL
B2: 46F_47F_49P_50I_52G_53A_54G_55F_67L_, Q9UKT9 (peptide)
chain: FFCPICGAGFTQKGNLLRHIKL
B3: 46F_47M_49E_50V_52G_53A_54V_55F_67L_, Q9UKT9 (peptide)
chain: FMCEVCGAVFTQKGNLLRHIKL
B4: 46F_47E_49E_50V_52G_53A_54V_55F_67L_, Q9UKT9 (peptide)
chain: FECEVCGAVFTQKGNLLRHIKL
B5: 46F_47Y_49E_50V_52G_53A_54V_55F_67L_, Q9UKT9 (peptide)
chain: FYCEVCGAVFTQKGNLLRHIKL
B6: 46F_47V_49D_50V_52G_53A_54D_55F_67L_, Q9UKT9 (peptide)
chain: FVCDVCGADFTQKGNLLRHIKL
B7: 46F_47S_49E_50I_52G_53A_54T_55F_67L_, Q9UKT9 (peptide)
chain: FSCEICGATFTQKGNLLRHIKL
B8: 46F_47D_49E_50I_52G_53A_54T_55F_67L_, Q9UKT9 (peptide)
chain: FDCEICGATFTQKGNLLRHIKL
B9: 46F_47L_49E_50I_52G_53A_54T_55F_67L_, Q9UKT9 (peptide)
chain: FLCEICGATFTQKGNLLRHIKL
B10: 46F_47Q_49E_50I_52G_53A_54T_55F_67L_, Q9UKT9 (peptide)
chain: FQCEICGATFTQKGNLLRHIKL
B11: 46F_47C_49E_50I_52G_53A_54T_55F_67L_, Q9UKT9 (peptide)
chain: FCCEICGATFTQKGNLLRHIKL
B12: 46F_47A_49E_50I_52G_53A_54T_55F_67L_, Q9UKT9 (peptide)
chain: FACEICGATFTQKGNLLRHIKL
B13: 46F_47R_49E_50I_52G_53A_54T_55F_67L_, Q9UKT9 (peptide)
chain: FRCEICGATFTQKGNLLRHIKL
B14: 46F_47T_49E_50I_52G_53A_54T_55F_67L_, Q9UKT9 (peptide)
chain: FTCEICGATFTQKGNLLRHIKL
B15: 46F_47F_49E_50I_52G_53A_54T_55F_67L_, Q9UKT9 (peptide)
chain: FFCEICGATFTQKGNLLRHIKL
B16: 46F_47Y_49E_50I_52G_53A_54T_55F_67L_, Q9UKT9 (peptide)
chain: FYCEICGATFTQKGNLLRHIKL
B17: 46F_47K_49E_50I_52G_53A_54T_55F_67L_, Q9UKT9 (peptide)
chain: FKCEICGATFTQKGNLLRHIKL
B18: 46F_47M_49E_50I_52G_53A_54T_55F_67L_, Q9UKT9 (peptide)
chain: FMCEICGATFTQKGNLLRHIKL
B19: 46L_47N_49N_50Q_52G_53F_54H_55C_67L_, Q9UKT9 (peptide)
chain: LNCNQCGFHCTQKGNLLRHIKL
B20: 46F_47G_49E_50I_52G_53R_54Q_55F_67L_, Q9UKT9 (peptide)
chain: FGCEICGRQFTQKGNLLRHIKL
B21: 46F_47S_49P_50I_52G_53R_54C_55F_67L_, Q9UKT9 (peptide)
chain: FSCPICGRCFTQKGNLLRHIKL
B22: 46F_47Y_49D_50Q_52G_53A_54F_55F_67L_, Q9UKT9 (peptide)
chain: FYCDQCGAFFTQKGNLLRHIKL
B23: 46F_47L_49E_50I_52G_53R_54I_55F_67L_, Q9UKT9 (peptide)
chain: FLCEICGRIFTQKGNLLRHIKL
B24: 46F_47R_49N_50Q_52G_53A_54V_55F_67L_, Q9UKT9 (peptide)
chain: FRCNQCGAVFTQKGNLLRHIKL
B25: 46F_47L_49E_50I_52G_53R_54N_55F_67L_, Q9UKT9 (peptide)
chain: FLCEICGRNFTQKGNLLRHIKL
B26: 46F_47V_49N_50V_52G_53A_54H_55F_67L_, Q9UKT9 (peptide)
chain: FVCNVCGAHFTQKGNLLRHIKL
B27: 46F_47A_49P_50Q_52G_53A_54K_55F_67L_, Q9UKT9 (peptide)
chain: FACPQCGAKFTQKGNLLRHIKL
B28: 46F_47E_49P_50I_52G_53H_54A_55F_67L_, Q9UKT9 (peptide)
chain: FECPICGHAFTQKGNLLRHIKL

Target: T1, CRBN, Q96SW2
Assay: log2 fold change of degron read counts, EGFP-low vs EGFP+ sorted cells (limma voom), compound-induced degradation; higher = more compound-induced degradation of the degron-EGFP fusion; degrons are variants of IKZF1/3 zinc finger 2; compound dose not given here
Conditions: Jurkat, 18 h
[1] = compound: compound 19 (5-tert-butyl-thalidomide)
[2] = compound: compound 22 (5-morpholino-thalidomide)
[3] = compound: compound 33 (diphenyl IMiD analogue)
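Also: pooled lentiviral library of zinc finger degron-EGFP fusions in mCherry-positive Jurkat cells, FACS-sorted after compound exposure, with degron abundance counted by next-generation sequencing.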

Sequence | log2 fold change of degron read counts [1] | log2 fold change of degron read counts [2] | log2 fold change of degron read counts [3] | log2 fold change of degron read counts (compound: thalidomide)
B1 | -1.03 | -1.1 | -1.87 | -2.56
B2 | 3.02 | 2.16 | 1.63 | 0.485
B3 | -1.47 | -0.776 | 2.27 | 0.961
B4 | -0.492 | -0.885 | 1.58 | 2.31
B5 | 3.58 | 3.79 | 2.82 | 0.689
B6 | -2.64 | -1.98 | -2.16 | -1.73
B7 | 2.83 | 2.57 | 1.79 | 1.36
B8 | 1.71 | 0.141 | 0.186 | 0.436
B9 | -1.3 | -1.41 | 0.852 | 1.8
B10 | 0.665 | 2.58 | 2.4 | 3.26
B11 | 2.13 | 2.25 | 2.55 | 2.33
B12 | 3.33 | 2.04 | 0.691 | 0.374
B13 | -0.98 | -0.654 | 1.54 | 1.42
B14 | 0.577 | 2.27 | 2.39 | 2.99
B15 | 3.27 | 3.8 | 1.79 | 1.49
B16 | 3.58 | 4.05 | 2.59 | 1.19
B17 | -1.26 | -3.54 | -2.61 | -1.06
B18 | -1.21 | -0.67 | 2.2 | 1.15
B19 | -1.47 | -2.01 | -1.68 | -1.54
B20 | -0.21 | -0.999 | -1.15 | -1.42
B21 | -0.773 | -1.2 | 0.835 | -0.39
B22 | -0.965 | -1.17 | -1.35 | -2.48
B23 | -1.35 | -1.7 | -0.45 | -0.0614
B24 | -2.12 | -2.1 | -1.19 | -1.75
B25 | -2.29 | -2.99 | -1.84 | -0.409
B26 | -1.72 | -0.867 | 0.0144 | -0.327
B27 | 1.62 | -1.34 | -2.13 | -1.03
B28 | -2.37 | -2.63 | -1.62 | -1.53
